In all, about 360,000 compounds went through this assay and about 950 (0.26%) were called active. Shown is part of a subset that was picked to be rich in actives. A number with no mark means an inactive call. No stated cut-off is given here; in the data, active means inhibition above about 11%; inactive means the rest.

This test can be described thus: growth loss of phage-infected E. coli, primary screen, RecBCD inhibitor project, absorbance, with phage, HTS (AID 651602). The note with it: at 11.9 µM, active compounds read high.
Turning to `COc1ccccc1Cc1c(-c2ccc(F)cc2)nc2ccc(C)cn12`, the inhibition is 2.63%.

Regarding `COc1ccc(CNS(=O)(=O)c2cc(Br)ccc2Br)cc1`, the inhibition is 0.71%.

For `Cc1ccc(/C=N/NC(=O)C(NC(=O)c2ccccc2)c2n[nH]c(=O)c3ccccc23)cc1` (stereo not given), the inhibition was 1.99%.

As for `Cc1ccc2nc(-c3ccc(CN4CCC(n5cc(-c6ccccc6)[nH]c5=O)CC4)cc3)c(-c3ccccc3)nc2c1`, the inhibition is 2.06%.

`CCN1CCN(c2nc(Nc3cc(OC)ccc3OC)nc(Nc3cc(OC)ccc3OC)n2)CC1`: the inhibition is 99.1% (active).

In the case of `COc1ccc(OC)c(Cc2cnc3nc(N)nc(N)c3c2C)c1`, the inhibition is 82.4% (active).

As for `COc1ccccc1-c1ccc([C@@H]2C[C@H]3[C@H](CON3C)CN2S(=O)(=O)c2cc(Cl)cc(Cl)c2)cc1`, the inhibition was 3.4%.

In the case of `CC1CCN(C(=O)Cn2cc(C(=O)c3ccco3)c3ccccc32)CC1`, the inhibition was 2.64%.

With `CCc1c(-c2ccccc2OC)ncn1CCc1ccccc1OC`, the inhibition is 0.54%.

`O=C(NN=Cc1ccco1)C(=O)Nc1ccc(Cl)c([N+](=O)[O-])c1`: the inhibition is 1.23%.

For the compound `COc1cccc(/C=N/Nc2ncc(C(F)(F)F)cc2Cl)c1O`, the inhibition was 24.4% (active).

Regarding `Cc1ccc(/C=N/NC(=O)C2=NNC(c3ccccc3)(c3ccccc3)C2)c(O)c1`, the inhibition was 16.3% (active).

Consider `COC(=O)[C@]12C[C@H](CC(=O)NCCC(C)C)C(=O)N(CCc3ccc(OC)c(OC)c3)C1=C[C@H](C(C)(C)C)O[C@@H]2C`, for which the inhibition was 4.73%.

Regarding `COc1ccc(-c2ccccc2C2Cc3nnccc3CN2C(=O)Nc2ccccc2)cc1` (stereo not given), the inhibition is 3.48%.

`COC(=O)[C@]12C[C@H](CC(=O)NCc3ccc(OC)c(OC)c3)C(=O)N(Cc3ccccc3)C1=C[C@H](C(C)C)O[C@@H]2C1CC1`: the inhibition was 0.85%.

Regarding `Cc1nc(NC(=O)C(C)(C)C)sc1[N+](=O)[O-]`, the inhibition is 0.38%.

On to `COC(=O)C(C(=O)OC)c1ccccc1NS(=O)(=O)c1cccc2ccccc12`, for which the inhibition is 3.8%.

Regarding `Cc1cn([C@H]2C[C@H](O)[C@@H](/C=C/C(=O)NCCCc3ccccc3)O2)c(=O)[nH]c1=O`, the inhibition was 3.27%.

As for `CCCCCCCCN1C(=O)[C@@H](CC(=O)NCc2ccc(C)o2)C[C@@]2(C(=O)OC)C1=C[C@H](C(C)(C)C)O[C@@H]2C`, the inhibition is 4.26%.

Consider `COc1ccccc1CCn1cnc(-c2ccccc2)c1C(C)C`, for which the inhibition was 1.47%.

For the compound `COC(=O)[C@]1(Cc2ccccc2)NC=C(C(=O)c2ccccc2)[C@@H]1c1cccc(OC)c1`, the inhibition is 0.08%.

Take `O=C(Nc1ccc(Cl)c(Cl)c1)N1CC=C(c2ccccc2)CC1`: the inhibition is 3.32%.

On to `O=C(/C=C/c1ccc(Cl)cc1)Nc1ccc(Br)cn1`, for which the inhibition was -0.92%.

With `CC(C)=CC(=O)Nc1nnc(-c2ccc(F)cc2)s1`, the inhibition was 1.99%.

With `O=C(Nc1ccc(F)cc1)C1CCN(C(=O)c2ccc([N+](=O)[O-])cc2)CC1`, the inhibition is 1.84%.

As to `CCOc1ccc(C(CC(=O)O)n2cnnn2)cc1OC` (stereo not given), the inhibition is 3.64%.

For `CC(C)Oc1ccc(/C=N/NC(=O)c2nnn(-c3nonc3N)c2CN(C)C2CCCCC2)cc1`, the inhibition was 2.44%.

For the compound `Cc1ccc(NC(=O)CCC(=O)N/N=C/c2ccco2)c(C)c1`, the inhibition is 0%.

As for `COc1cccc(NC(=O)N(C)C[C@@H]2OCc3cn(nn3)CCCC(=O)N([C@@H](C)CO)C[C@H]2C)c1`, the inhibition is 1.68%.

Take `COC(=O)[C@]12C[C@H](CC(=O)N3CCN(C(=O)C4CC4)CC3)C(=O)N(Cc3ccc4c(c3)OCO4)C1=C[C@H](C(C)(C)C)O[C@@H]2C`: the inhibition is 2.87%.

For the compound `CC(C)[C@H]1COCCS(=O)(=O)N1Cc1ccccc1-c1cccc2c1sc1ccccc12`, the inhibition is 2.16%.

With `COC(=O)C1=C(C)N(Cc2ccccc2C(F)(F)F)C(=NCc2ccc(OC)cc2)NC1c1cccc(C(F)(F)F)c1` (stereo not given), the inhibition is 5.38%.

In the case of `CC(=O)c1ccc(S(=O)(=O)NCC2CCN(C(=O)C(=O)c3cccs3)CC2)cc1`, the inhibition is 2.71%.

For the compound `Nc1nc2c(ncn2[C@@H]2O[C@H](C(=O)N[C@H](Cc3ccccc3)C(=O)NCC3CCCCC3)[C@@H](O)[C@H]2O)c(=O)[nH]1`, the inhibition was 0.31%.

In the case of `O=C(CN1CCN(c2ccc(Cl)cc2)CC1)c1ccccc1`, the inhibition was 4.29%.

As to `O=C(/C=C/c1ccc([N+](=O)[O-])o1)NNC(=O)c1ccc(F)cc1`, the inhibition is 29.6% (active).

In the case of `CCCCC(=O)NC(c1ccc(OC)c(OC)c1)c1ccc2cccnc2c1O` (stereo not given), the inhibition was 21.1% (active).

Regarding `Cc1ccc(-c2cnc(C(O)c3cc(Cl)cc(Cl)c3)[nH]2)cc1` (stereo not given), the inhibition is 17.1% (active).

Consider `Cn1ccc(=Nc2ccc(NC(=O)c3ccc(N=c4ccn(C)c5ccc([N+](=O)[O-])cc45)cc3)cc2)cc1`, for which the inhibition is 70.7% (active).

With `CCCCNC(=O)c1cn(CC)c2cc(N3CCN(C(=O)c4ccco4)CC3)c(F)cc2c1=O`, the inhibition was 1.02%.

For `C=CCN1C(=O)N(Cc2ccccc2)c2ccccc2S1(=O)=O`, the inhibition was 1.27%.

With `COc1cccc(CNC(=O)[C@H]2CCCN2C(=O)[C@H]2CCCN2C(=O)C2CCCCC2)c1`, the inhibition was 2.87%.

In the case of `COc1ccccc1C(=O)N1O[C@]23C=C[C@]14C[C@@H](O)CC[C@]4(C)C2CC[C@]1(C)[C@@H]([C@H](C)/C=C/[C@H](C)C(C)C)CC[C@H]13` (stereo not given in full), the inhibition is 3.99%.

Regarding `CCn1cc(C(=O)NCCO)c(=O)c2cc(F)c(N3CCN(C)CC3)cc21`, the inhibition was 92.5% (active).

Consider `CC(=O)NC(c1cccs1)c1cc(Br)c2cccnc2c1O` (stereo not given), for which the inhibition was 18.8% (active).

`Cc1ccc(NC(=O)Nc2nnc(-c3ccncc3)s2)cc1`: the inhibition was 12.4% (active).

`COc1ccc(OC)c(NC(=O)CCN2CCC(C)CC2)c1`: the inhibition was -0.47%.

Take `COC(=O)[C@]12C[C@H](CC(=O)NCCc3ccccc3OC)C(=O)N(Cc3ccccc3)C1=C[C@H](C(C)C)O[C@@H]2C1CC1`: the inhibition is 1.94%.

For the compound `C=CCN=C1NC(c2cccc(C(F)(F)F)c2)C(C(=O)OC)=C(C)N1C` (stereo not given), the inhibition is 2.4%.

Regarding `O=C(/C=C/c1ccc(F)cc1)NC(=S)NNC(=O)c1cccnc1`, the inhibition is -5.76%.

With `O=C(Cn1cc(C(=O)c2cccs2)c2ccccc21)NCc1cccs1`, the inhibition is 3.17%.

For the compound `CCCN1C(=O)c2[nH]nc(-c3ccccc3)c2C1c1ccccc1` (stereo not given), the inhibition is 1.78%.

In the case of `COCCNC(=S)N(C)[C@H]1C[C@H]2c3[nH]c4ccccc4c3CCN2C[C@H]1[C@H](C)O`, the inhibition was 0.63%.

As for `CN1CCCCC(NC(=O)C(C)(C)C)C1=O` (stereo not given), the inhibition is 2.65%.

With `CCOC(=O)/C=C/c1ccccc1O`, the inhibition was 4.3%.

Regarding `N#Cc1ccccc1NC(=O)COc1c(Br)cc(Br)c2cccnc12`, the inhibition is -0.78%.

As to `Cc1cccc(NC(=O)c2ccc([N+](=O)[O-])o2)c1`, the inhibition was 14.2% (active).

Regarding `OC(c1ccc(Cl)cc1)c1ncc(-c2ccc(Cl)cc2)[nH]1` (stereo not given), the inhibition was 7.68%.

For the compound `C/C(=N\Nc1ccc(Cl)nn1)c1ccccc1O`, the inhibition was -5.1%.

With `COC(=O)C1=C(C)N(Cc2ccccc2C(F)(F)F)C(=NCc2ccc(C(F)(F)F)cc2)NC1c1ccc(F)cc1` (stereo not given), the inhibition was 7.76%.

On to `Cc1noc(C)c1NC(=O)Nc1ccc2c(c1)C(=O)N([C@H](C)CO)C[C@H](C)[C@H](CN(C)Cc1ccncc1)OCCCC[C@@H](C)O2`, for which the inhibition is 2.8%.

Consider `O=S1(=O)c2c(cccc2N2CCCCC2)O[C@H](COCc2ccccc2)CN1C1CC1`, for which the inhibition was 1.52%.

For `Cc1[nH]nc2c1C(c1ccc(Br)cc1)NC2=O` (stereo not given), the inhibition was 2.87%.

For `CCOC(=O)c1ccc(NC(=O)CS(=O)(=O)c2cn(CC)c3ccccc23)cc1`, the inhibition was 0.46%.

As for `CN(C)C(=O)N1CCN(C(=O)[C@@H](Cc2ccccc2)NC(=O)[C@H]2O[C@@H](n3ccc(N)nc3=O)[C@H](O)[C@@H]2O)CC1`, the inhibition is 1.56%.

As for `Cc1cccc(-c2cnc(C(O)c3cc(C)cc(C)c3)[nH]2)c1` (stereo not given), the inhibition was 9.2%.

Turning to `O=C(CC(O)(C(F)(F)F)C(F)(F)F)Nc1ccc(Cl)c(Cl)c1`, the inhibition is 15.6% (active).

Turning to `O=C(CSc1ccc(-c2ccc(-n3cccn3)cc2)nn1)Nc1ccc([N+](=O)[O-])cc1`, the inhibition is -0.99%.

As for `O=C(NCc1ccccc1)[C@@H]1CCCN1C(=O)[C@H]1CCCN1C(=O)c1cccc(Cl)c1`, the inhibition is 1.16%.

Consider `Clc1cccc2c1C1CC2CCN1Cc1ccccc1` (stereo not given), for which the inhibition is 2.92%.

For the compound `Cc1[nH]c2ccccc2c1CC(=O)Nc1ccc(Nc2cccnc2)c(-c2cccc(Cl)c2)c1`, the inhibition was 3.75%.

Turning to `COC(=O)c1c(-c2ccc(OC)cc2)c2c(c3c4cc(OC)ccc4n(S(=O)(=O)c4ccc(F)cc4)c13)C(=O)N(C)C2`, the inhibition is 2.25%.

Turning to `CC[C@H]1OC(=O)[C@H](C)[C@@H](O[C@H]2C[C@@](C)(OC)[C@@H](O)[C@H](C)O2)[C@H](C)[C@@H](O[C@@H]2O[C@H](C)C[C@H](N(C)C)[C@H]2O)[C@](C)(O)C[C@@H](C)[C@@H]2N[C@@H](COCCOC)O[C@H]([C@H]2C)[C@]1(C)O`, the inhibition was 39.4% (active).

Consider `CCc1ccc(C2=CC(=O)CC(C)(C)C2=O)cc1`, for which the inhibition is 1.83%.

For `CC(=O)C1=C(C)N(Cc2ccc(Cl)cc2)C(=S)NC1c1ccc(F)cc1` (stereo not given), the inhibition is 2.81%.

Regarding `O=C1[C@@H](c2ccccc2)[C@@H](c2ccccc2)N1c1ccccc1`, the inhibition was 1.64%.

As to `CCn1cc(C(=O)NCCC(=O)NCCO)c(=O)c2cc3c(cc21)OCO3`, the inhibition is 0.08%.

`COCc1cc(N2CCN(C(=O)OC(C)(C)C)C[C@@H]2C)ccc1N1CCN(Cc2ccccc2)[C@H](C)C1`: the inhibition is -2.53%.

Consider `Nc1nonc1-n1nnc(C(=O)N/N=C/c2cc(Br)ccc2O)c1CSC1=NCCS1`, for which the inhibition is 11.6% (active).

`COc1ccc2c(c1)c(=Cc1ccc(N(C)C)cc1)c1cc(-c3ccccc3)[n+](C)n12`: the inhibition is 23.7% (active).

Broadly, the inhibition is the change of the read-out against control, counted positive when it falls.

The record behind these values is PubChem BioAssay AID651602 (The Scripps Research Institute Molecular Screening Center, 2012).
